{"source": "PubChem BioAssay (NCI)", "note": "This is part of a sample that, as a whole, favours compounds with a hit. Of some 83,000 tested, about 20% had one in any assay.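 How to read the values: 0–100, growth inhibition (40 = 60% inhibited); 0, no net growth; -100 to 0, cell death (-40 = 40% of starting cells died; -100 = all dead).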 Calls of active or inactive are those of the source. How the source made its calls: active means growth percent below 10; inactive means the rest.", "data": [{"tested_on": "SR leukemia", "assay": "NCI-60 one-dose screen, 48 h (100 = growth as untreated, 0 = no growth, -100 = all killed)", "conditions": "10 µM unless noted", "values": [{"smiles": "CC(C)(C)c1cc(C=O)cc(C(C)(C)C)c1O", "growth": "101% (inactive)"}, {"smiles": "COc1ccc(OC)c(CCn2cncc2-c2c[nH]c3ccccc23)c1", "growth": "60.1% (inactive)"}, {"smiles": "COCCCN1CC(O)=C(c2nc(-c3ccc(C)cc3)cs2)C1=N", "growth": "109% (inactive)"}, {"smiles": "O=C(CCN1CCCC1)Nc1ccc2c(Nc3ccc(Br)cc3)c3ccccc3nc2c1", "growth": "-22.6% (active)"}, {"smiles": "O=C(Cn1c[n+](CC(=O)c2ccc(-c3ccccc3)cc2)c2ccccc21)Nc1cccc2cccnc12", "growth": "-17.1% (active)"}, {"smiles": "CCN1Cc2nc3sc(C)c(C)c3c(=O)n2C=C1C", "growth": "-9.23% (active)"}, {"smiles": "Cc1ccc(-n2c3c(c(-c4ccccc4)c2-c2ccccc2)C2=NCCN2C=N3)cc1", "growth": "80% (inactive)"}, {"smiles": "CCCCC[n+]1ccc(SCC(=O)N(C)c2ccc(Oc3ccccc3)cc2)c2ccccc21", "growth": "84.5% (inactive)"}, {"smiles": "COc1cc(OC)cc(C(=O)C[n+]2cccc3cc[nH]c32)c1", "growth": "116% (inactive)"}, {"smiles": "CCOC(=O)[C@@H]1CCCN(S(=O)(=O)c2ccc(S(=O)(=O)N(CC)CC)c(F)c2)C1", "growth": "60.1% (inactive)"}, {"smiles": "Cn1ccc2c1CC1CN(Cc3ccco3)C(=O)C1C2C(=O)O", "note": "(stereo not drawn)", "growth": "107% (inactive)"}, {"smiles": "O=C(NO)c1ccc(-n2nc(-c3ccccc3)c3ccccc32)cc1", "growth": "22.8% (inactive)"}, {"smiles": "COc1ccc(CC(C)=C(c2ccc(OCCN3CCCCCC3)cc2)c2ccc(OCCN3CCCCCC3)cc2)cc1", "growth": "-32.2% (active)"}, {"smiles": "Nc1n[nH]c2cccc(C#Cc3cccc(C(=O)Nc4cccc(C(F)(F)F)c4)c3)c12", "growth": "72% (inactive)"}, {"smiles": "Cc1ccc(C(=O)/C(=C/c2ccc([N+](=O)[O-])cc2)SCc2ccc(Cl)cc2)cc1", "growth": "11.4% (inactive)"}, {"smiles": "O=C(O)c1ccc2c(c1)C(=O)N(Cc1ccccc1)C2=O", "growth": "101% (inactive)"}, {"smiles": "O=C1Nc2cc(-c3cccc(O)c3)ccc2/C1=C/c1ccc[nH]1", "growth": "4.14% (active)"}, {"smiles": "O=Cc1ccc(-c2cn3ccnc3c(-c3ccc4ncn(Cc5ccccc5)c4c3)n2)cc1", "growth": "52.5% (inactive)"}, {"smiles": "CCc1ccc(CNc2ccc(N3CCOCC3)c(C(=O)O)c2)cc1", "growth": "104% (inactive)"}, {"smiles": "O=C(CCN1CCCC1)c1ccc([N+](=O)[O-])cc1", "growth": "98% (inactive)"}, {"smiles": "CNCCOc1nc2c3cnccc3cc(-c3cc(OC)c(OC)c(OC)c3)c2c2ccncc12", "growth": "-18.2% (active)"}, {"smiles": "Nc1c(S(=O)(=O)O)cc2c3c(cccc13)C(=O)OC2=O", "growth": "114% (inactive)"}, {"smiles": "Oc1ccc(C(c2ccc(O)cc2)c2ccc(Br)cn2)cc1", "growth": "104% (inactive)"}, {"smiles": "CCCCOc1ccc(/C=N/Nc2cc(C)nc3ccc(Br)cc23)cc1", "growth": "-9.77% (active)"}, {"smiles": "CC1(C)NCCC[C@]2(C)[C@H]3CC(=O)[C@H]4[C@@H]5C[C@](C)(CO)CC[C@]5(C)CC[C@@]4(C)[C@]3(C)CC[C@@H]12", "growth": "82% (inactive)"}, {"smiles": "N#Cc1cc(-c2nc3ccccc3s2)c(=O)n(NS(=O)(=O)c2ccccc2)c1N", "growth": "108% (inactive)"}, {"smiles": "O=S(=O)(NCCNc1nccc(-c2c(-c3cccc(O)c3)nc3occn23)n1)c1cccc(F)c1", "growth": "84.7% (inactive)"}, {"smiles": "c1ccc2c(-c3c[nH]c4ccccc34)c3c(cc2c1)[nH]c1ccccc13", "growth": "29.4% (inactive)"}, {"smiles": "O=C(/C=C(/C=C/c1csc2ccccc12)OB(F)F)/C=C/c1csc2ccccc12", "growth": "3.63% (active)"}, {"smiles": "Cc1ccc(-c2csc(NC(=O)CSc3nc(-c4ccccc4)cc(=O)[nH]3)n2)cc1", "growth": "101% (inactive)"}, {"smiles": "CCCC/C=N/NC(=S)NCc1ccccc1", "growth": "95% (inactive)"}, {"smiles": "COc1ccc2nc(-c3ccc(-c4noc(-c5cc(OC)c(OC)c(OC)c5)n4)cc3)[nH]c2c1", "growth": "18.9% (inactive)"}, {"smiles": "Fc1ccc(-c2cn3c(nc4ccccc43)c(-c3ccccc3)n2)cc1", "growth": "91.5% (inactive)"}, {"smiles": "CCNC(=O)Oc1ccc(/C(=C(\\C)c2ccccc2)c2ccc(OCCN3CCCCC3)cc2)cc1", "growth": "4.98% (active)"}, {"smiles": "CCCCOc1ccc(/C(C)=N/Nc2cc(C)nc3ccc(Br)cc23)cc1", "growth": "-8.75% (active)"}, {"smiles": "N#Cc1cccc(-c2ccc3c(c2)NC(=O)/C3=C\\c2ccc[nH]2)c1", "growth": "3.89% (active)"}, {"smiles": "O=C(NNc1nc2c(F)cccc2n2cccc12)c1cnccn1", "growth": "7.37% (active)"}, {"smiles": "CN(C)CCC(=O)c1ccc([N+](=O)[O-])cc1", "growth": "97.8% (inactive)"}]}, {"tested_on": "RPMI-8226 leukemia", "assay": "NCI-60 one-dose screen, 48 h (100 = growth as untreated, 0 = no growth, -100 = all killed)", "conditions": "10 µM unless noted", "values": [{"smiles": "CC(C)(C)c1cc(C=O)cc(C(C)(C)C)c1O", "growth": "72.7% (inactive)"}, {"smiles": "COc1ccc(OC)c(CCn2cncc2-c2c[nH]c3ccccc23)c1", "growth": "45.6% (inactive)"}, {"smiles": "O=C(CCN1CCCC1)Nc1ccc2c(Nc3ccc(Br)cc3)c3ccccc3nc2c1", "growth": "-34.9% (active)"}, {"smiles": "O=C(Cn1c[n+](CC(=O)c2ccc(-c3ccccc3)cc2)c2ccccc21)Nc1cccc2cccnc12", "growth": "-30.2% (active)"}, {"smiles": "Cc1ccc(-n2c3c(c(-c4ccccc4)c2-c2ccccc2)C2=NCCN2C=N3)cc1", "growth": "77.8% (inactive)"}, {"smiles": "CCCCC[n+]1ccc(SCC(=O)N(C)c2ccc(Oc3ccccc3)cc2)c2ccccc21", "growth": "66.2% (inactive)"}, {"smiles": "COc1cc(OC)cc(C(=O)C[n+]2cccc3cc[nH]c32)c1", "growth": "106% (inactive)"}, {"smiles": "CCOC(=O)[C@@H]1CCCN(S(=O)(=O)c2ccc(S(=O)(=O)N(CC)CC)c(F)c2)C1", "growth": "61% (inactive)"}, {"smiles": "Cn1ccc2c1CC1CN(Cc3ccco3)C(=O)C1C2C(=O)O", "note": "(stereo not drawn)", "growth": "109% (inactive)"}, {"smiles": "O=C(NO)c1ccc(-n2nc(-c3ccccc3)c3ccccc32)cc1", "growth": "32.6% (inactive)"}, {"smiles": "COc1ccc(CC(C)=C(c2ccc(OCCN3CCCCCC3)cc2)c2ccc(OCCN3CCCCCC3)cc2)cc1", "growth": "-57.9% (active)"}, {"smiles": "Nc1n[nH]c2cccc(C#Cc3cccc(C(=O)Nc4cccc(C(F)(F)F)c4)c3)c12", "growth": "58.9% (inactive)"}, {"smiles": "Cc1ccc(C(=O)/C(=C/c2ccc([N+](=O)[O-])cc2)SCc2ccc(Cl)cc2)cc1", "growth": "-32.7% (active)"}, {"smiles": "O=C(O)c1ccc2c(c1)C(=O)N(Cc1ccccc1)C2=O", "growth": "95.5% (inactive)"}, {"smiles": "O=C1Nc2cc(-c3cccc(O)c3)ccc2/C1=C/c1ccc[nH]1", "growth": "-15% (active)"}, {"smiles": "O=Cc1ccc(-c2cn3ccnc3c(-c3ccc4ncn(Cc5ccccc5)c4c3)n2)cc1", "growth": "17.5% (inactive)"}, {"smiles": "CCc1ccc(CNc2ccc(N3CCOCC3)c(C(=O)O)c2)cc1", "growth": "109% (inactive)"}, {"smiles": "O=C(CCN1CCCC1)c1ccc([N+](=O)[O-])cc1", "growth": "92.7% (inactive)"}, {"smiles": "CNCCOc1nc2c3cnccc3cc(-c3cc(OC)c(OC)c(OC)c3)c2c2ccncc12", "growth": "-32% (active)"}, {"smiles": "Nc1c(S(=O)(=O)O)cc2c3c(cccc13)C(=O)OC2=O", "growth": "106% (inactive)"}, {"smiles": "Oc1ccc(C(c2ccc(O)cc2)c2ccc(Br)cn2)cc1", "growth": "119% (inactive)"}, {"smiles": "CCCCOc1ccc(/C=N/Nc2cc(C)nc3ccc(Br)cc23)cc1", "growth": "-15.9% (active)"}, {"smiles": "CC1(C)NCCC[C@]2(C)[C@H]3CC(=O)[C@H]4[C@@H]5C[C@](C)(CO)CC[C@]5(C)CC[C@@]4(C)[C@]3(C)CC[C@@H]12", "growth": "95% (inactive)"}, {"smiles": "N#Cc1cc(-c2nc3ccccc3s2)c(=O)n(NS(=O)(=O)c2ccccc2)c1N", "growth": "103% (inactive)"}, {"smiles": "O=S(=O)(NCCNc1nccc(-c2c(-c3cccc(O)c3)nc3occn23)n1)c1cccc(F)c1", "growth": "97% (inactive)"}, {"smiles": "c1ccc2c(-c3c[nH]c4ccccc34)c3c(cc2c1)[nH]c1ccccc13", "growth": "54.5% (inactive)"}, {"smiles": "O=C(/C=C(/C=C/c1csc2ccccc12)OB(F)F)/C=C/c1csc2ccccc12", "growth": "-12% (active)"}, {"smiles": "Cc1ccc(-c2csc(NC(=O)CSc3nc(-c4ccccc4)cc(=O)[nH]3)n2)cc1", "growth": "78.3% (inactive)"}, {"smiles": "CCCC/C=N/NC(=S)NCc1ccccc1", "growth": "97.6% (inactive)"}, {"smiles": "Fc1ccc(-c2cn3c(nc4ccccc43)c(-c3ccccc3)n2)cc1", "growth": "111% (inactive)"}, {"smiles": "CCNC(=O)Oc1ccc(/C(=C(\\C)c2ccccc2)c2ccc(OCCN3CCCCC3)cc2)cc1", "growth": "38.7% (inactive)"}, {"smiles": "CCCCOc1ccc(/C(C)=N/Nc2cc(C)nc3ccc(Br)cc23)cc1", "growth": "57.9% (inactive)"}, {"smiles": "N#Cc1cccc(-c2ccc3c(c2)NC(=O)/C3=C\\c2ccc[nH]2)c1", "growth": "54.1% (inactive)"}, {"smiles": "O=C(NNc1nc2c(F)cccc2n2cccc12)c1cnccn1", "growth": "10.6% (inactive)"}, {"smiles": "CN(C)CCC(=O)c1ccc([N+](=O)[O-])cc1", "growth": "89% (inactive)"}]}]}
